The campaign covered roughly 16,000 compounds. About 5,700 (36%) were called active. Roughly 24% stayed inconclusive and do not appear here. The call rests on the fitted dose curve; in most records, active means well fitted curve in the direction sought with a large enough effect; inconclusive means small, poorly fitted or top-dose-only effect, or effect the other way; inactive means no such curve, though single readings can be large or run the other way. This is one part of the list.
On the % scale 0 is the no-effect control and ±100 the full control effect.

Sequence of Cytochrome P450 1A2 (Homo sapiens) (P05177 whole entry, looked up): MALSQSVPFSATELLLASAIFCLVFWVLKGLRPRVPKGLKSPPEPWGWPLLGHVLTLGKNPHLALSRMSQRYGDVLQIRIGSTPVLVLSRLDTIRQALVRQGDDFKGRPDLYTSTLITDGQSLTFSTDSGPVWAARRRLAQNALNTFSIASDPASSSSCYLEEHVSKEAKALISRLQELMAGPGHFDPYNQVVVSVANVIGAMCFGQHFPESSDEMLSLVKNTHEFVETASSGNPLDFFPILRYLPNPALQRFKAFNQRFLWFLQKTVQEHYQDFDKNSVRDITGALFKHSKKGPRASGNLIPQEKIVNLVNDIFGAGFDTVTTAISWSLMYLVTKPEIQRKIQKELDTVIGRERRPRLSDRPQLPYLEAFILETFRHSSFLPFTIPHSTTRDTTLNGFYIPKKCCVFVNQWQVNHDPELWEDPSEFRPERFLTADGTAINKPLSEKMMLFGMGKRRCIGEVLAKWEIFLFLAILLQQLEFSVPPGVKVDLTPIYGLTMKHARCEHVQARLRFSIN

The assay addresses Cytochrome P450 1A2 (Homo sapiens) (UniProt P05177). Nature of the assay: Cytochrome panel assay with activity outcomes. As to conditions: recombinant CYP, pro-luciferin dealkylation, luminescence, p450-cyp1a2; series mostly up to 57.1 µM.
As for `CCSc1nnc(NC(=O)Cc2ccccc2OC)s1`, the AC50 result is “inactive”.

In the case of `O=C1[C@@H]2[C@H]3[C@H](O)[C@H](O)C/C(=N/OC[C@@H](O)COCc4ccco4)[C@H]3CC[C@H]2C(=O)N1c1ccc(F)cc1F`, the activity, negative = inhibition is 0.735% [at 11.4 µM] (inactive).

`COc1ccc2c3c([nH]c2c1)[C@H]1C[C@@H]2[C@@H](C[C@@H](O)[C@H](OC)[C@H]2C(=O)O)CN1CC3`: the activity, negative = inhibition is -1.02% [at 11.4 µM] (inactive). `COc1ccccc1N1CCN(CCCCNS(=O)(=O)c2cccc3c(N(C)C)cccc23)CC1`: the AC50 entry is “inactive”. Turning to `Nc1ccc(S(=O)(=O)NC(=O)c2ccccc2)cc1`, the AC50 result was “inactive”. Turning to `COc1ccc(-c2ccc(N)[n+](CCCC(=O)O)n2)cc1`, the AC50 entry was “inactive”. Still for that read-out and setting: as for `Cc1ccc(NC(=O)c2cc(Cl)nc3ccccc23)cc1`, the figure is 2000 nM (active); as for `OC[C@H]1NC[C@H](O)[C@@H](O)[C@H]1O`, “inactive”; as for `CC1(C)CC(=O)C(CCC(=O)c2ccccc2)C(C)(C)N1` (stereo unspecified), “inactive”. As to `CS(=O)(=O)Nc1cccc(-c2ccc3ncnc(N4CCNCC4)c3c2)c1`, the AC50 is 12600 nM (active). With `CCN1C(=O)C(O)(C2COC(C)(C)CC2=O)c2ccccc21` (stereo unspecified), the AC50 result was “inactive”. Consider `COc1cccc2c1OC1(C)CC2/C(=C(\C)O)C(=O)N1` (stereo unspecified), for which the AC50 result is “inactive”. In the case of `COc1ccc(CCN2C(=NC(=O)CCC(=O)O)SC3CS(=O)(=O)CC32)cc1` (stereo unspecified), the AC50 result is “inactive”. Same read-out and setting: as for `Oc1ccccc1C1Nc2cccc3cccc(c23)N1`, the figure is 1000 nM (active). As to `CSC1=N/C(=C\c2ccc(Br)o2)C(=O)S1`, the AC50 was 3550 nM (active).

Take `N#Cc1cccc(-c2cc(NCc3cccs3)ncn2)c1`: the half-maximal activity concentration (AC50) was 794 nM (active). In the case of `Cc1cc(SC(C)C(=O)Nc2c(C)n(C)n(-c3ccccc3)c2=O)nc2ccccc12` (stereo unspecified), the AC50 was 1000 nM (active). Still for that read-out and setting: the result for `Cc1cccc(N/C(=N\S(=O)(=O)c2ccccc2)C(F)(F)F)c1` reads 14100 nM (active); that for `O=C(c1cc(C(F)(F)F)cc(C(F)(F)F)c1)N1CCC2(CCCN(Cc3ccncc3)C2)CC1`, “inactive”. Still for that read-out and setting: as for `Cc1nc(NCc2ccco2)c2c3c(sc2n1)CCC3`, the figure is 2510 nM (active); as for `CC(=O)c1cc(C#N)c(Oc2ccc(F)cc2)nc1C`, 2240 nM (active); as for `COc1cccc(/C=c2/s/c(=C(\C#N)C(=O)N3CCOCC3)n(-c3ccccc3)c2=O)c1`, “inactive”. Consider `Cc1cccc(CNc2nc(-c3cccnc3)nc3ccccc23)c1`, for which the AC50 is 631 nM (active).

Turning to `COC(=O)[C@@H]1[C@@H]2C[C@H]3c4[nH]c5ccccc5c4CCN3C[C@@H]2CC[C@@H]1OS(=O)(=O)O`, the activity, negative = inhibition is -10.3% [at 2.29 µM] (inactive). Take `COc1cccc(Nc2ncc3nc(C)c(=O)n(C4CC4)c3n2)c1`: the AC50 was 1260 nM (active). Turning to `Cc1cc2c(s1)CCCCC(=O)N2`, the AC50 entry is “inactive”. As for `CN1CCN(Cc2nc3cccc4c3c([n+]2[O-])-c2ccccc2-4)CC1`, the half-maximal activity concentration (AC50) was 1260 nM (active). Take `CCOC(=O)N1CCC(NC(=O)C2CCN(S(=O)(=O)N3CCCC3)CC2)CC1`: the AC50 entry is “inactive”. Regarding `COc1ccc(C(=O)/C=C(/C)N(C)C)cc1`, the concentration at half-maximal activity (AC50) was 3550 nM (active). With `COc1ccc(CNC(C)(C)C)cc1Cl`, the AC50 entry is “inactive”. As to `Cc1cc(C)n2nc(SCc3cc(=O)oc4ccc5ccccc5c34)nc2n1`, the AC50 was 5620 nM (active). For the molecule `COC(=O)N1CCC2(CCN(C(=O)Nc3cccc(F)c3)CC2)CC1`, the AC50 is 12600 nM (active).

Take `CCC(=O)O[C@@H]1[C@H](C)O[C@H](O[C@H]2[C@@H](N(C)C)[C@H](O)[C@@H](O[C@@H]3[C@@H](CC=O)C[C@@H](C)[C@@H](O)/C=C\C=C/C[C@@H](C)OC(=O)C[C@@H](OC(=O)CC)[C@H]3OC)O[C@H]2C)C[C@]1(C)O`: the AC50 result was “inactive”. For the molecule `O=C(O)/C(=C/c1c(C(=O)O)[nH]c2cc(Cl)cc(Cl)c12)c1ccccc1`, the half-maximal activity concentration (AC50) was 12600 nM (active). `CC#CCOC(=O)c1c(C)nc2sc3c(c2c1N)CC[C@@H](O)C3`: the concentration at half-maximal activity (AC50) is 25.1 nM (active).

As for `O=C(c1cc(C(F)(F)F)cc(C(F)(F)F)c1)N1CCC[C@@]2(CCN(c3ncccn3)C2)C1`, the AC50 entry is “inactive”. As to `CC1CC(C)CN(C(=O)CSc2nnc(CSc3ncccn3)n2C)C1` (stereo unspecified), the AC50 result was “inactive”. As to `O=C(O)C[C@H](S)C(=O)O`, the activity, negative = inhibition is -2.96% [at 11.4 µM] (inactive).

As for `COCC(=O)N1CCC2(CC1)CN(C(=O)Nc1cccc(C#N)c1)C2`, the AC50 result was “inactive”.

Turning to `Cc1cnc(CNc2nc(-c3ccccc3C)nc3ccccc23)cn1`, the half-maximal activity concentration (AC50) was 3160 nM (active). `Cn1c(C(=O)NCC2CCCO2)cc2c(=O)n3ccccc3nc21` (stereo unspecified): the AC50 was 2240 nM (active). Same read-out and setting: the result for `O=C1c2ccccc2C(=O)N1CC(=O)N1c2ccccc2CCc2ccccc21` reads “inactive”. For the molecule `CCCCNC(=S)NNC(=O)c1csc2c1CCC(C)C2` (stereo unspecified), the AC50 is 14100 nM (active). With `CC(C)N(CC(=O)O)CC(=O)O`, the activity, negative = inhibition was -20.9% [at 11.4 µM] (inactive). With `CCN(CC)S(=O)(=O)c1ccc(C(=O)Nc2ncn(Cc3ccccc3)n2)cc1`, the AC50 entry is “inactive”.

`N#Cc1c(-c2ccccc2)ccnc1Oc1ccccc1`: the AC50 was 1120 nM (active).

With `N#Cc1c(-c2ccccc2)no[n+]1[O-]`, the half-maximal activity concentration (AC50) was 398 nM (active).

`S=C(Nc1ccc2cn[nH]c2c1)Nc1ccc2cn[nH]c2c1`: the AC50 is 126 nM (active).

Consider `Cc1c(NC(=O)NC(C)N2C(=O)C3C4C=CC(C4)C3C2=O)c(=O)n(-c2ccccc2)n1C` (stereo unspecified), for which the AC50 result is “inactive”.

For `COc1cccc(-c2nc(NCc3cnc(C)cn3)c3ccccc3n2)c1`, the AC50 is 398 nM (active). On the same count and under the same terms, the result for `N/C(CC(=O)Nc1cc(C(F)(F)F)ccc1Cl)=N\O` reads 1580 nM (active); that for `Cn1nc(-c2ccc(N3CCOCC3)c(NS(=O)(=O)c3ccc(Cl)cc3)c2)c2ccccc2c1=O`, “inactive”; that for `CCC(O)CNc1nc(-n2nc(C)cc2C)nc2sc3c(c12)CC(C)(C)OC3` (stereo unspecified), 14100 nM (active).

As for `O=C(NNC(=O)c1ccccc1)C(=O)N1CCCCC1`, the AC50 result was “inactive”. Take `CC(=O)COC(=O)CCc1nc2ccccc2[nH]c1=O`: the concentration at half-maximal activity (AC50) was 6310 nM (active).

For the molecule `CN(C)Cc1ccccc1-c1cc(NC2CC2)ncn1`, the concentration at half-maximal activity (AC50) is 12600 nM (active). In the case of `Cc1cccn2c(=O)c(/C=N/O)c(N3CCCC3)nc12`, the AC50 is 891 nM (active). Consider `COc1cc(OC)c(NC(=S)Nc2cccc(C(C)=O)c2)cc1Cl`, for which the AC50 was 6310 nM (active).

Turning to `COc1cccc(-c2nccc(NCc3cccnc3)n2)c1`, the AC50 is 158 nM (active). The same measure, in the same setting: the result for `CC(=O)c1cccc(NC(=O)CCC2CCCC2)c1` reads 3550 nM (active); that for `O=C(NOC(=O)c1cc(Br)ccc1Cl)c1cccs1`, “inactive”.

Take `CC(=O)N(C)c1nnc(-c2cnccn2)s1`: the AC50 is 6310 nM (active). As for `Clc1ccc(-c2nc3ncccn3c2Nc2ccc3c(c2)OCCO3)cc1`, the AC50 was 6310 nM (active). As to `O=C(O)[C@@H](c1ccccc1)[C@@H](C(=O)O)c1ccccc1`, the activity, negative = inhibition is -12% [at 2.29 µM] (inactive).

On to `CCCCCCCCCCC/C=C\C(C)(C)/C=C\CCCC(=O)O`, for which the AC50 is 39800 nM (active). For the molecule `C=CC[C@@H]1C=C[C@@H](O/N=C\C[C@@H]2C=C[C@H](OC(C)=O)[C@H](COC(C)=O)O2)[C@@H](CO)O1`, the activity, negative = inhibition was -8.91% [at 11.4 µM] (inactive). Still for that read-out and setting: the result for `O=C(/C=C\c1ccc2c(c1)OCO2)c1ccc(F)cc1` reads -4.56% [at 11.4 µM] (inactive); that for `C/C(=N/Nc1nc(C)cc(=O)[nH]1)C(=O)O`, -8.18% [at 11.4 µM] (inactive). Regarding `CCN(CC)c1ccc2cc(C(C)=O)c(=O)oc2c1`, the AC50 was 891 nM (active). Still for that read-out and setting: the result for `Cc1ccc(-n2c3c(c(=O)[nH]c2=O)C(C(F)(F)F)(C(F)(F)F)NC(=O)N3)cc1` reads “inactive”; that for `Cc1cccc(C)c1-n1c(SCC(=O)NCc2ccco2)nc2ccccc2c1=O`, “inactive”; that for `O=C1NC(=S)N/C1=C/c1cccc([N+](=O)[O-])c1O`, “inactive”.

For the molecule `COc1ccc(C2C(=O)N(CCc3ccccc3)CC(=O)N2C2CCCC2)cc1` (stereo unspecified), the AC50 entry is “inactive”. Turning to `CCCc1nnc(SCC(=O)N2CCCC(C)C2)n1CC1CCCO1` (stereo unspecified), the AC50 entry is “inactive”. `O=C(O)[C@@H]1[C@@H]2C[C@H]([C@@H](Br)[C@H]2N2C(=O)CCC2=O)[C@@H]1C(=O)O`: the activity, negative = inhibition was -15.8% [at 2.29 µM] (inactive).

Regarding `Cc1ccc(Oc2nc(-c3ccccc3)ncc2S(C)(=O)=O)cc1`, the AC50 was 2820 nM (active). On to `O=C(O)c1ccccc1C1c2ccccc2Oc2ccccc21`, for which the activity, negative = inhibition was -20.4% [at 2.29 µM] (inactive). As for `NCC1CCC(C(=O)O)CC1` (stereo unspecified), the AC50 entry is “inactive”. In the case of `O=C(Nc1ccc(Cl)cc1)N1CCc2[nH]c3ccccc3c2C1`, the AC50 is 3550 nM (active).

On to `CC(C)OC(=O)C1=C2SCC(=O)N2C(N)=C(C#N)C1`, for which the AC50 is 1260 nM (active). For the molecule `[O-][N+]1(CC[N+]2([O-])CCCCC2)CCCCC1`, the activity, negative = inhibition was -3.29% [at 11.4 µM] (inactive).

On to `O=C(O)c1cc(=O)[nH]c(SCc2ccccc2)n1`, for which the activity, negative = inhibition is -12% [at 11.4 µM] (inactive).

With `Cc1ccc(S(=O)(=O)N(CC(=O)N2CCN(c3ccc(F)cc3)CC2)C2CCCCC2)cc1`, the AC50 entry is “inactive”. For the molecule `CC(C)(C)CNC(CO)C12CC3CC(CC(C3)C1)C2` (stereo unspecified), the AC50 entry is “inactive”. On to `CN(C)CCCNc1c(C(=O)O)cnc2c1cnn2C`, for which the AC50 entry is “inactive”. Consider `CCOC(=O)c1cnn(-c2nc(-c3cccc(F)c3)cs2)c1C(F)(F)F`, for which the AC50 was 2240 nM (active). Turning to `CCOC(=O)N1CCN(C(=O)CNS(=O)(=O)c2cccs2)CC1`, the AC50 result was “inactive”. For `Cc1noc(C)c1-c1nc(NCCN2CCOCC2)c2ccccc2n1`, the concentration at half-maximal activity (AC50) was 2510 nM (active).

On to `CCOC(=O)N1CCC(NC(=O)CSCc2cnn(-c3ccccc3)c2-n2cccc2)CC1`, for which the AC50 result was “inactive”. On the same count and under the same terms, as for `c1csc(CNc2ccnc(-c3ccoc3)n2)c1`, the figure is 1000 nM (active); as for `COCCn1c(=O)cnc2cnc(Nc3ccccc3)nc21`, 1000 nM (active); as for `CN(C)c1nc(N)c(C(=O)N=C(N)N)nc1Cl`, 1000 nM (active). Regarding `COc1ccc(NC(=O)c2ccc(C(=O)c3cc(OC)ccc3OC)cc2)cc1`, the AC50 result was “inactive”. With `CN(CCO)c1cc(Sc2nc3ccccc3s2)c2nonc2c1[N+](=O)[O-]`, the AC50 was 14100 nM (active). Turning to `CSc1c(-c2ccccc2)nc2ccccc2c1C(=O)O`, the AC50 entry was “inactive”. As for `Cc1cccc(CNc2nc(-c3ccccc3CN(C)C)nc3ccccc23)c1`, the AC50 was 3160 nM (active).

One may read the AC50 as the concentration giving half of the maximal activity seen.

The record behind these values is PubChem BioAssay AID1851 (National Center for Advancing Translational Sciences (NCATS), 2009).
